Compound activity deposited in PubChem BioAssay by National Center for Advancing Translational Sciences (NCATS).
HCMV inh – blocks human cytomegalovirus replication | HFF cells, HCMV-luciferase reporter, 72 h; hits give low values | activity change, negative = inhibition, % at 57.5 µM | 410,000 tested, 4.5% active | AID 1259415; in the data active means activity change below about -60%; inconclusive means no clear call, values can overlap the other calls; inactive means above about -39%
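Compounds were evaluated in HFFs infected with an HCMV luciferase reporter virus (MOI 1 PFU/cell). Luciferase in lysates collected 72 h post infection served as the replication measure.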
Pf growth 48h – inhibits P. falciparum growth in the first generation, 48 h; P. falciparum luciferase growth in erythrocytes, 48 h; Potency, µM (titrated, usually from 28.7 µM), most hits filed as inhibitors; 310,000 tested, 5.9% active; AID 504832
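Growth was read as firefly luciferase luminescence after a 48 h, 37 C, 5% CO2 exposure of compounds to reporter-bearing P. falciparum cultures (0.1% parasitemia, 2% hematocrit final) in Albumax-supplemented RPMI 1640.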
Pf growth 96h – P. falciparum growth inhibition at 96 hour, primary screen for plastid delayed-death inhibitors; P. falciparum luciferase reporter growth, 96 h; 320,000 tested, 6.9% active; Potency, µM (doses to about 28.7 µM), usual class: inhibitors
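Readout is luminescence from an integrated firefly luciferase in P. falciparum. Red cells, 2% hematocrit and 0.05% parasitemia final, were cultured with compound through two parasite generations (96 hours) at 37 C, 5% CO2.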
Sm TGR block – blocks Schistosoma mansoni thioredoxin glutathione reductase | Q962Y6 | purified TGR, DTNB reduction, TNB absorbance 405 nm | Potency, µM (doses to about 114 µM), hits mostly inhibitors | 360,000 tested, 3% active; further: nearly all actives have a fitted effect of over 60% in size
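First, TGR (20 nM dispensed) and NADPH were mixed with compound. Second, a 15 min room-temperature incubation followed. Third, further NADPH and then DTNB were added to start the reaction. Finally, TNB absorbance was monitored kinetically.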
Giardia FBPA inh – Giardia lamblia aldolase inhibition; 290,000 tested, 0.71% active; Potency, µM (titrated, usually from 59.6 µM), hits mostly inhibitors; purified Giardia FBPA; further: nearly all actives have a fitted effect of over 55% in size
Target sequence (A8B2U2 whole entry, looked up): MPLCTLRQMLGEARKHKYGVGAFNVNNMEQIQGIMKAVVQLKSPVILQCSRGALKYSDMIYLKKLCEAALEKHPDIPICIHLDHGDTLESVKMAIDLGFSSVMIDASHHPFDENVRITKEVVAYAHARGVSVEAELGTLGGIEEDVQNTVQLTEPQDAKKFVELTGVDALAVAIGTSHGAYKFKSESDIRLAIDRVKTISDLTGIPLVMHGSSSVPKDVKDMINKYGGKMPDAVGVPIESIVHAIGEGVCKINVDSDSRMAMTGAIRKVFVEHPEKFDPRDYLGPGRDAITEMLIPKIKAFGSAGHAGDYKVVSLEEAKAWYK
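Giardia FBPA (40 nM reagent) was preincubated 10 min at RT with compound (up to 57.5 uM final), then substrate plus GAPDH/TPI/NAD/arsenate coupling system with diaphorase/resazurin was added; resorufin fluorescence (525/598 nm) was read after 20 min.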
Each line names hits and unclear results; the compound was inactive in the other large screens. Shown are actives, neighbours in structure and some others; about 14% of the full set was active somewhere. Unless noted, the call rests on the fitted dose curve; in most records, active means well fitted curve in the direction sought with a large enough effect; inconclusive means small, poorly fitted or top-dose-only effect, or another doubt; inactive means no such curve, though single readings can be large; an effect the other way counts as inactive or inconclusive.

Cc1cccc(C)c1NC(=O)c1nc(S(=O)(=O)Cc2ccccc2)ncc1Cl	HCMV inh -100, Pf growth 96h inconclusive, Sm TGR block 13µM (no result: Giardia FBPA inh)
CC(C)(C)NC(=O)CSc1nc2ccccc2n1-c1ccccc1	HCMV inh inconclusive, Pf growth 48h inconclusive (no result: Pf growth 96h)
Cc1cccc(N2CCN(C(=O)C3CCC(CNS(=O)(=O)c4ccc(Br)s4)CC3)CC2)c1C (stereo unspecified)	none (no result: Pf growth 48h, Pf growth 96h, Giardia FBPA inh)
COc1ccc2oc(=O)c(C(=O)N3CCN(c4ccccc4C)CC3)cc2c1	HCMV inh inconclusive (no result: Pf growth 96h)
O=C(O)C1=C[C@@H](c2ccccc2)C[C@@H](OCCCCO)O1	none (no result: Pf growth 48h, Pf growth 96h, Sm TGR block, Giardia FBPA inh)
Cc1cccc(CS(=O)(=O)c2ncc(Cl)c(C(=O)NCc3ccccc3)n2)c1	HCMV inh -92, Sm TGR block 7.9µM (no result: Giardia FBPA inh)
C/C(=N\NC(=O)c1cccnc1)c1ccc(OC2OCCOC2Oc2ccc(/C(C)=N/NC(=O)c3cccnc3)cc2)cc1 (stereo unspecified)	none
COc1ccccc1-c1cccc([C@@H]2C[C@H]3[C@H](CON3C)CN2C(=O)C(C)(C)C)c1	none (no result: Pf growth 48h, Pf growth 96h, Sm TGR block, Giardia FBPA inh)
COc1ccc(C2=Nc3nc(-c4ccccc4)cn3C(c3ccc(OC)cc3)C2)cc1 (stereo unspecified)	HCMV inh inconclusive, Pf growth 48h 2.9µM, Pf growth 96h inconclusive
O=C(O)C1CCCN(S(=O)(=O)c2ccc(Br)s2)C1 (stereo unspecified)	HCMV inh -62
CCOCCCNC(=O)c1cc(C)nn1-c1ccccc1	Pf growth 96h 12µM
COc1cc(C2=CCN(C(C)=O)CC2)ccc1OC(C)=O	none (no result: Pf growth 48h, Pf growth 96h, Sm TGR block, Giardia FBPA inh)
NC(=O)C1CCN(C(=O)c2ccc(Cl)c(NC(=O)c3cccs3)c2)CC1	none (no result: Pf growth 48h, Pf growth 96h, Sm TGR block, Giardia FBPA inh)
COc1cc(C(C)n2nnc3ccccc32)ccc1O (stereo unspecified)	none (no result: Pf growth 48h, Pf growth 96h, Sm TGR block, Giardia FBPA inh)
CCN=c1sc(C(=O)NCCc2ccccc2)cc(=O)n1CC	Pf growth 48h inconclusive, Sm TGR block 20µM (no result: HCMV inh)
COc1ccc(C2c3[nH]c4ccccc4c3C[C@H]3C(=O)N(c4ccccc4C(=O)NCCN4CCOCC4)C(=O)N23)cc1 (stereo partly specified)	Pf growth 48h 13µM, Pf growth 96h inconclusive, Giardia FBPA inh inconclusive
COc1ccc(C2CC3(CC(C)(C)NC(SC)=N3)Oc3cc(O)cc(C)c32)cc1 (stereo unspecified)	HCMV inh -76, Pf growth 48h inconclusive
Cc1cccc(N2CCN(C(=O)C3CCCN(S(=O)(=O)c4ccc(Br)s4)C3)CC2)c1C (stereo unspecified)	HCMV inh -62 (no result: Pf growth 48h, Pf growth 96h, Giardia FBPA inh)
CCCOP(=O)(c1ccc(N(C)C)cc1)C(O)c1ccc(Br)cc1 (stereo unspecified)	Pf growth 96h inconclusive
Cc1cc(S(=O)(=O)c2ccc([N+](=O)[O-])cn2)ccc1Br	HCMV inh -98 (no result: Pf growth 48h, Pf growth 96h, Sm TGR block, Giardia FBPA inh)
Cc1cccc(CS(=O)(=O)c2ncc(Cl)c(C(=O)Nc3c(C)cccc3C)n2)c1	HCMV inh inconclusive, Sm TGR block 7.1µM (no result: Giardia FBPA inh)
COc1ccc(C)cc1NC(C)C(=O)NC(=O)NC1CCCCC1 (stereo unspecified)	Pf growth 48h 13µM, Pf growth 96h inconclusive (no result: Giardia FBPA inh)
CCCn1c(NC(=O)CN2C(=O)NC3(CCCCC3)C2=O)nc2ccccc21	Pf growth 48h inconclusive (no result: Giardia FBPA inh)
O=S(=O)(c1ccc(F)cc1)n1ccc(-c2cccc(OCc3ccc(Cl)cc3Cl)c2)n1	Pf growth 48h inconclusive, Pf growth 96h 0.15µM
Cc1ccc(NC(=S)NC(NC(=O)c2ccccc2)C(Cl)(Cl)Cl)c(C)c1 (stereo unspecified)	HCMV inh -68, Pf growth 48h 10µM, Pf growth 96h inconclusive
CNc1nc2cnc(Nc3ccccn3)cc2n1-c1cc(OC)c(OC)c(OC)c1	none (no result: Pf growth 48h, Pf growth 96h, Sm TGR block, Giardia FBPA inh)
CCCOP(=O)(c1ccc(N(C)C)cc1)C(O)c1ccc(Cl)cc1 (stereo unspecified)	Pf growth 48h inconclusive
Cc1ccc(C)c(N2CCN(C(=O)c3cc4ccccc4oc3=O)CC2)c1	HCMV inh -62, Pf growth 96h 9.3µM (no result: Pf growth 48h)
CCCCNC(=O)c1ccc(CS(=O)(=O)c2ccccc2OC)o1	none
Cc1ccccc1CC1(CO)CCCN(C(=O)CCC(=O)c2ccccc2)C1 (stereo unspecified)	none
Cc1cccc(N2CCN(C(=O)C3CCC(CNS(=O)(=O)c4cccs4)CC3)CC2)c1C (stereo unspecified)	HCMV inh -61, Pf growth 48h 5.2µM
COc1ccc(-c2ccc(C(=O)NCCc3ccccc3)c3occc23)c(C)c1	none (no result: Pf growth 48h, Pf growth 96h, Sm TGR block, Giardia FBPA inh)
Cc1ccccc1CC1(CO)CCCN(C(=O)CCN2CCCO2)C1 (stereo unspecified)	Pf growth 96h 2.6µM
CC(/C=N/n1c(-c2ccc(C)cc2)n[nH]c1=S)=C\c1ccco1	none
O=S(=O)(c1ccccc1)c1ccc(C(F)(F)F)cn1	Sm TGR block 14µM
Cc1ccc(-n2nc3ccc(N)cc3n2)cc1C	none
CCC(C)NC(=O)c1cc2c(=O)n(CC)c3ccccc3c2s1 (stereo unspecified)	Pf growth 96h inconclusive
COC1=C(C)C(O)=C(C(=O)/C=C/c2ccccc2)C(=O)C1(C)C	HCMV inh -77, Pf growth 48h inconclusive, Pf growth 96h inconclusive, Sm TGR block inconclusive
O=C(c1cccc(C(F)(F)F)c1)N1CCN(CCc2ccccc2)CC1	Pf growth 48h inconclusive
Clc1ccccc1Cn1c(/C=C/c2ccco2)nc2ccccc21	Pf growth 48h inconclusive, Pf growth 96h inconclusive, Sm TGR block 32µM
Cc1c(NS(=O)(=O)c2cc(C(=O)NCc3cccnc3)cc(Cl)c2Cl)c(=O)n(-c2ccccc2)n1C	Pf growth 48h 12µM, Pf growth 96h inconclusive (no result: Giardia FBPA inh)
